“And” between values parts separate entries of the source, which are not always exact repeats. Identical values can stand only once. Among all 5,500 compounds or so, about 2,000 (36%) were called active. Roughly 18% stayed inconclusive and do not appear here. Cut-off read from the data, not from the text of the source: active = normalized growth mostly below about 0.91 (no sharp cut-off); inconclusive = no clear call, values can overlap the other calls; inactive = mostly above about 0.92. This is one part of the list.
Assay: chemical genetic growth profiling, strain panel (AID 1159580);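 note: tested at 20 µM; growth read once vehicle control cultures reached saturation at 30 °C; 1 = growth at the plate median or of vehicle wells; lower values mean less growth of the strain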
Conditions: S. cerevisiae deletion strains, growth OD

Measured: normalized growth

CC[C@@H](C(=O)C(C)[C@@H](O)[C@H](C)CCc1ccc(C)c(O)c1C(=O)O)C1OC(CC)(C2CC[C@](O)(CC)[C@H](C)O2)C[C@@H]1C (stereo partly drawn)
active: locus YBR021W, strain FUR4, active compounds read low 1.16 [resistant] | locus YBR171W, strain sec66, active compounds read low 1.12 [resistant] | locus YCL069W, strain vba3, active compounds read low 1.08 [resistant] | locus YDR137W, strain rgp1, active compounds read low 1.24 [resistant] | locus YDR392W, strain spt3, active compounds read low 0.732 | locus YER155C, strain BEM2, active compounds read low 1.13 [resistant] | locus YGL227W, strain vid30, active compounds read low 1.09 [resistant]
inactive: locus YAL013W, strain DEP1, active compounds read low 1.05 | locus YAL021C, strain ccr4, active compounds read low 1.03 | locus YAL026C, strain drs2, active compounds read low 0.949 | locus YAL030W, strain snc1, active compounds read low 1.06 | locus YBL061C, strain skt5, active compounds read low 1.06 | locus YBR009C, strain hhf1, active compounds read low 1.01 | locus YBR023C, strain chs3, active compounds read low 1.06 | locus YBR229C, strain ROT2, active compounds read low 1.04 | locus YBR231C, strain swc5, active compounds read low 1.07 | locus YBR279W, strain paf1, active compounds read low 1.06 | locus YCL011C, strain gbp2, active compounds read low 1.06 | locus YCL016C, strain dcc1, active compounds read low 1.05 | locus YCL029C, strain bik1, active compounds read low 1.02 | locus YCL061C, strain MRC1, active compounds read low 1.04 | locus YCR088W, strain abp1, active compounds read low 1.07 | locus YDL005C, strain med2, active compounds read low 1.08 | locus YDL035C, strain GPR1, active compounds read low 0.978 | locus YDL040C, strain nat1, active compounds read low 1.06 | locus YDL074C, strain BRE1, active compounds read low 0.938 | locus YDL101C, strain DUN1, active compounds read low 1.03 | locus YDL134C, strain PPH21, active compounds read low 1.02 | locus YDL185W, strain tfp1, active compounds read low 0.993 | locus YDL192W, strain arf1, active compounds read low 1.01 | locus YDR001C, strain nth1, active compounds read low 1.07 | locus YDR069C, strain doa4, active compounds read low 1.02 | locus YDR101C, strain arx1, active compounds read low 1.04 | locus YDR150W, strain NUM1, active compounds read low 1.05 | locus YDR159W, strain sac3, active compounds read low 0.996 | locus YDR162C, strain NBP2, active compounds read low 1.01 | locus YDR195W, strain ref2 1.05 | locus YDR297W, strain sur2, active compounds read low 1.05 | locus YDR318W, strain mcm21, active compounds read low 1.01 | locus YDR334W, strain swr1, active compounds read low 1.08 | locus YDR335W, strain msn5, active compounds read low 1.08 | locus YDR388W, active compounds read low 1.02 | locus YDR502C, strain sam2, active compounds read low 1 | locus YEL003W, strain gim4, active compounds read low 1.04 | locus YEL037C, strain rad23, active compounds read low 1.07 | locus YEL061C, strain CIN8 (second series), active compounds read low 1.08 | locus YEL061C, strain CIN8, active compounds read low 1.02 | locus YER015W, strain faa2, active compounds read low 1.06 | locus YER016W, strain bim1, active compounds read low 1.05 | locus YER110C, active compounds read low 1.02 | locus YER111C, strain swi4, active compounds read low 1.07 | locus YER155C, strain BEM2 (second series), active compounds read low 1.04 | locus YER167W, strain BCK2, active compounds read low 1.02 | locus YFR010W, strain ubp6, active compounds read low 1.06 | locus YGL078C, strain dbp3, active compounds read low 0.998 | locus YGL086W, strain mad1, active compounds read low 1.05 | locus YGL167C, strain pmr1, active compounds read low 1.07 | locus YGL173C, strain kem1, active compounds read low 1.04 | locus YGL240W, strain doc1, active compounds read low 1.03 | locus YGL248W, strain PDE1, active compounds read low 1.02 | locus YGL253W, strain hxk2, active compounds read low 1.06 | locus YGR135W, strain pre9, active compounds read low 0.981 | locus YGR252W, strain gcn5, active compounds read low 0.967 | locus YHR013C, strain ard1, active compounds read low 1.1 | locus YHR027C, strain rpn1, active compounds read low 1.07 | locus YHR030C, strain SLT2, active compounds read low 1.03 and 0.969 | locus YHR079C, strain IRE1 (second series), active compounds read low 1.02 | locus YHR079C, strain IRE1, active compounds read low 0.944 | locus YHR094C, strain hxt1, active compounds read low 1.03 | locus YHR129C, strain ARP1, active compounds read low 1.04 | locus YHR142W, strain chs7, active compounds read low 1.08 | locus YHR200W, strain rpn10, active compounds read low 1.02 | locus YIL066C, strain RNR3, active compounds read low 1.02 | locus YIL073C, strain SPO22, active compounds read low 0.988 | locus YIL125W, strain kgd1, active compounds read low 1 | locus YIR030C, strain dcg1, active compounds read low 1.03 | locus YJL092W, strain hpr5, active compounds read low 1.06 | locus YJL095W, strain BCK1 (second series), active compounds read low 1.06 | locus YJL095W, strain BCK1, active compounds read low 1.02 and 0.976 | locus YJL115W, strain asf1, active compounds read low 1.06 | locus YJL129C, strain trk1, active compounds read low 0.976 | locus YJL134W, strain LCB3, active compounds read low 1.04 | locus YJL154C, strain vps35, active compounds read low 1.06 | locus YJL164C, strain tpk1, active compounds read low 1.03 | locus YJL166W, strain qcr8, active compounds read low 1.06 | locus YJL168C, strain set2, active compounds read low 1.04 | locus YJL187C, strain SWE1 (second series), active compounds read low 1.03 | locus YJL187C, strain SWE1, active compounds read low 1.06
